Each structure is given as a SMILES string. Where “and” joins values, the source holds several entries; their conditions need not be identical. Equal entries are not always repeated. In all, about 200,000 compounds went through this assay and about 4,500 (2.2%) were called active. Roughly 12% stayed inconclusive and do not appear here. The sample as a whole holds a higher share of actives than the screen did. A number with no mark means an inactive call. Calls come from the whole dose curve; as a rule, active = well fitted inhibition curve with a large enough effect; inconclusive = small, poorly fitted or top-dose-only effect, or effect the other way; inactive = flat fitted curve, though single readings scatter.
Potency is the fitted concentration of half-maximal effect.

Sequence of Cruzipain (Trypanosoma cruzi) (P25779 123-467 limits assumed): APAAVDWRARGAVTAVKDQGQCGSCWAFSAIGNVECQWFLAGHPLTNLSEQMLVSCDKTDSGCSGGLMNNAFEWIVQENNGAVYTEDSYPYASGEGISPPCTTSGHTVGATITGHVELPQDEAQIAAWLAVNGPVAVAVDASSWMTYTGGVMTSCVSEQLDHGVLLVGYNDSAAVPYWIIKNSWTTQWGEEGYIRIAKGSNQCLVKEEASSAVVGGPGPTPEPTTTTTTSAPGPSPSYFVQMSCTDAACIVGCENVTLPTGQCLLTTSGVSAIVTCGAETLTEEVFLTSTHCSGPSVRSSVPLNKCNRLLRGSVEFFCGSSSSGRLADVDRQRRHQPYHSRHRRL

This assay addresses Cruzipain (Trypanosoma cruzi) (UniProt P25779). In words: qHTS Assay for Promiscuous and Specific Inhibitors of Cruzain (without detergent). Note: nearly all actives have a fitted effect of over 40% in size. Conditions: purified cruzain, Z-FR-AMC fluorescence, no detergent. As for the experimental part: Cruzain is a cysteine protease from the tropical parasite Trypanosoma cruzi. Dual qHTS experiment was performed against the NCGC compound collection in order to 1) identify novel inhibitors of the enzyme and 2) profile the compound collection for promiscuous inhibitors operating via colloidal aggregation (by performing detergent-free and detergent-containing comparison screens). Cruzain was assayed by the use of fluorogenic coumarin-based substrate Z-FR-AMC: proteolytic cleavage releases AMC, whose fluorescence is measured at 360 nm excitation and 450 nm emission. Purified cruzain was supplied by the labs of Prof. James McKerrow and Brian Shoichet, UC San Francisco.
This assay had 0.00005% Triton X-100 concentration. See also releated assay "qHTS Assay for Promiscuous and Specific Inhibitors of Cruzain (with detergent)" with 0.01% Triton X-100.
See following references for additional details:
Assay Provider: Shoichet, Brian; University of California, San Fancisco
Screening Center PI: Austin, C.P.
Screening Center: NIH Chemical Genomics Center [NCGC]
Buffer: 100 mM Sodium Acetate, pH 5.5, 5 mM DTT, Triton X-100 concentration: 0.01%.
Buffer in columns 3 and 4 as negative control (no enzyme).
Substrate solution: 2 uM final concentration of Z-FR-AMC (catalog number I-1160, Bachem) dispensed throughout the plate.
Enzyme: 1.5 nM Cruzain final concentration in columns 1, 2, 5-48. Column 1 is neutral (100% activity). Column 2 contained titration of covalent inhibitor K11777, starting concentration 1 mM, then 1:2 dilution in duplicate).
Three uL of enzyme or buffer were dispensed to 1536-well Greiner black solid bottom plates. Compounds and controls (23 nL) were transferred via Kalypsys PinTool. The plates were incubated for 15 min at room temperature, and then 1 uL of substrate solution was added to start the reaction. The plates were immediately transferred to and read 4 times every 30 seconds for 2 min on ViewLux High-throughput CCD imager (Perkin-Elmer) using 360 nm excitation and 450 nm emission fluorescence protocol. The fluorescence intensity difference between the third and the first time points (time lapse of 60 seconds) was used to compute reaction progress.
Background: qHTS replaces the single test concentration by a dilution series.
In the case of `CCOC(=O)c1ccc(NC(=O)CCn2c(=O)oc3ccccc32)cc1`, the max response, negative = inhibition is -3.92%.
With `COc1cccc(CNC(=O)c2ccc3c(c2)N(Cc2ccc(C(F)(F)F)cc2)C(=O)c2ccccc2S3)c1OC`, the Potency was 10 µM (active).
Regarding `CC(C)C12CN3CC(C(C)C)(CN(C1)C3c1ccc(OCc3ccccc3)cc1)C2=O` (centres undefined), the max response, negative = inhibition is 10.1%.
Same read-out and setting: then `Cc1ccccc1CN1CCC(CNC(=O)c2cc3ccc4cccnc4c3[nH]2)CC1`, with -9.74%.
On the same count and under the same terms, then `Cc1onc(-c2ccc(F)cc2F)c1C(=O)Nc1cccc(C(F)(F)F)c1`, with -6.18%.
For the compound `C=CC(=O)c1ccc2ccccc2c1`, the Potency was 2.51 µM (active).
Turning to `CCOC(=O)c1c(NC(=O)c2cc(-c3ccc(Cl)cc3)on2)sc2c1CCCC2`, the max response, negative = inhibition was 3.1%.
Turning to `CCc1ccc(Oc2coc3cc(OC(=O)c4cc5ccccc5oc4=O)ccc3c2=O)cc1`, the Potency is 3.98 µM (active).
Take `CCOC(=O)c1cc(-c2ccccc2)n(-c2cccc(C(=O)Nc3cc(OC)cc(OC)c3)c2)c1C`: the max response, negative = inhibition is -4.47%.
In the case of `O=C(CCSCc1ccccc1F)N1CCN(c2ccc(Cl)cc2)CC1`, the max response, negative = inhibition is 2.72%.
Still for that read-out and setting: then `CCC(=O)Nc1ccc2nc(SCC(=O)N3CCc4ccccc43)sc2c1`, with 26.9%; and `Cc1ccsc1C(=O)OCC(=O)c1cc2ccccc2o1`, with 2.71%.
As to `COc1ccc(CNC(=O)Cn2nnc(-c3ccccc3F)n2)cc1`, the max response, negative = inhibition is -5.04%.
`COc1ccc(OC)c(-c2csc(-c3c(N)c(C(=O)c4ccccc4)n4ccccc34)n2)c1`: the max response, negative = inhibition is -9.44%.
Turning to `Cc1cc(C(=O)COC(=O)CNC(=O)c2ccc(F)cc2)c(C)n1Cc1ccco1`, the Potency was 15.8 µM (active).
For the compound `O=C1CCCN1CCCNc1ncnc2c1[nH]c1ccccc12`, the Potency is 20 µM (active).
As to `COc1ccccc1CNC(=O)CCCCn1c(=O)c2ccccc2n(CC(=O)Nc2cc(Cl)ccc2C)c1=O`, the max response, negative = inhibition was -2.88%.
Consider `Cc1ccc(/C=N/NC(=O)C2=NNC(c3ccccc3)(c3ccccc3)C2)c(O)c1`, for which the Potency was 20 µM (active).
With `O=C(Nc1ccc2c(c1)OCO2)c1ccc(N2C(=O)c3ccccc3C2=O)cc1`, the Potency was 6.31 µM (active).
In the case of `COc1ccc(S(=O)(=O)NCc2cccn2Cc2cccc(C)c2)cc1Cl`, the max response, negative = inhibition was 6.08%.
As to `CC(C)Oc1c(Br)cc(Br)cc1/C=N/NC(N)=S`, the Potency is 0.158 µM (active).
For the compound `O=C(O)Cc1ccc(-c2ccccc2)cc1`, the max response, negative = inhibition was -11.7% and 9.66%.
Regarding `CN(C)CCNC(=O)/C(=C/c1cccc([N+](=O)[O-])c1)NC(=O)c1ccccc1`, the max response, negative = inhibition is -6.18%.
Consider `O=C(Nc1cccc2ncccc12)c1ccc(-c2ccc(Cl)cc2Cl)o1`, for which the max response, negative = inhibition was -11.1%.
On to `CCOC(=O)c1c(NC(=O)/C=C/c2ccco2)sc(C)c1C`, for which the max response, negative = inhibition was -4.04%.
In the case of `Cc1cc(=O)[nH]c(SCC(=O)N2c3ccccc3CC2C)n1` (centres undefined), the max response, negative = inhibition is -2.54%.
On to `Brc1ccc2c(c1)NC(c1cccnc1)=NC(c1ccccc1)=N2`, for which the max response, negative = inhibition is 2.72%.
For `O=C(Nc1nnc(SCc2ccccc2)s1)c1ccco1`, the max response, negative = inhibition is -28.7%.
For `Cc1ccc(C(=O)NCCSc2c(C)[nH]c3ccccc23)cc1C`, the max response, negative = inhibition is 13.2%.
For the compound `COC(=O)c1c(NC(=O)CCCOc2ccccc2)sc2c1CCC(C)C2` (centres undefined), the max response, negative = inhibition was 0.0824%.
On the same count and under the same terms, then `Cc1ccc(Cn2c(C)c3cnn(CC(=O)NCc4ccccc4)c(=O)c3c2C)cc1`, with -6.45%; and `Cc1ccccc1CNC(=O)C1CCCN(S(=O)(=O)N(C)c2ccc(F)cc2)C1` (centres undefined), with 7.13%; and `COc1ccc(C(=O)Nc2ccc(-n3nncc3-c3ccccc3)cc2)cc1OC`, with 25.3%.
Regarding `O=S(=O)(NCC(c1ccco1)N1CCOCC1)c1cc(F)ccc1F` (centres undefined), the max response, negative = inhibition is -1.04%.
Take `Cc1ccc(S(=O)(=O)c2c(COC(=O)c3cccc(Cl)c3)c(-c3ccccc3)nn2C)cc1`: the Potency was 25.1 µM (active).
For `CCc1ccc(NC(=O)CSc2nc3c([nH]c4ccccc43)c(=O)n2-c2cccc(OC)c2)cc1`, the Potency was 12.6 µM (active).
Turning to `O=C(Cc1c[nH]c2ccccc12)OCCOC(=O)Cc1c[nH]c2ccccc12`, the max response, negative = inhibition was 1.16%.
On to `COc1ccc(-c2c3c(=O)n(C)c(=O)n(C)c3cn2NC(C)=O)cc1`, for which the max response, negative = inhibition was -4.34%.
On the same count and under the same terms, then `Cc1cc(C)c(NC(=O)Cn2c(SCC(=O)NCc3ccccc3)nc3ccccc32)c(C)c1`, with 7.19%.
For `O=C(Cn1ncc2c3ccccc3n(Cc3ccccc3)c2c1=O)NC1CCCCCC1`, the max response, negative = inhibition is 10.4%.
The same measure, in the same setting: then `CC(C)NC(=O)C(=O)NCCN1CCN(S(=O)(=O)c2ccc(Cl)cc2)CC1`, with -2.28%; and `Cc1ccc(-c2cc(C(=O)Oc3ccccc3Cl)no2)cc1C`, with 0.973%; and `O=C(Cn1ncc2c3ccccc3n(Cc3ccccc3)c2c1=O)NCc1ccccn1`, with 20.3%.
On to `CCCCN1C(=O)c2[nH]nc(-c3ccccc3O)c2C1c1cccc(OCc2ccccc2)c1` (centres undefined), for which the max response, negative = inhibition was -70.8%.

Source of the values: PubChem BioAssay AID1476 (National Center for Advancing Translational Sciences (NCATS), 2009).
